# Results from PubChem BioAssay AID485346 (Sanford-Burnham Center for Chemical Genomics, 2010).
# Among all 330,000 compounds or so, about 10,000 (3%) were called active.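 How the source made its calls: active means inhibition of at least 50% at 8 µM in the primary screen; inactive means the rest.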 Shown is part of a subset that was picked to be rich in actives.
# Target: Protein Mdm4 (Homo sapiens) + E3 ubiquitin-protein ligase Mdm2 (Homo sapiens) (UniProt O15151+Q00987)
# Assay: inhibitors of human Mdm2-MdmX association, primary screen, cell-based, luminescence, split luciferase, SaOS-2, uHTS (AID 485346)
# Details: SaOS-2 split-luciferase Mdm2/MdmX complementation, at 8 µM, active compounds read high
# Chain of Protein Mdm4 (Homo sapiens) + E3 ubiquitin-protein ligase Mdm2 (Homo sapiens) (O15151 whole entry, looked up): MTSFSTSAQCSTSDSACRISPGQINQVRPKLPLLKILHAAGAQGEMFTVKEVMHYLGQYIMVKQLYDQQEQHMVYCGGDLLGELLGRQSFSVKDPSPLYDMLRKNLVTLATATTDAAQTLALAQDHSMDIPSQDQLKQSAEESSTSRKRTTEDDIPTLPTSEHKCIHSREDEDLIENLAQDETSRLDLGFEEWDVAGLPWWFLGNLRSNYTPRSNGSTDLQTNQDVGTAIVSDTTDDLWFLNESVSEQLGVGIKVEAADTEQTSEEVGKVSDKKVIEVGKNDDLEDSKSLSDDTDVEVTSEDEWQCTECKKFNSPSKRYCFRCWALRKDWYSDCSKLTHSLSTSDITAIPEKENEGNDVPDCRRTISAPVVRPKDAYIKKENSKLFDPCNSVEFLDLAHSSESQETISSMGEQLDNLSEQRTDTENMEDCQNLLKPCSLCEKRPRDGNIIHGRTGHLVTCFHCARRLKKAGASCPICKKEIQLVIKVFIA
# Chain of Protein Mdm4 (Homo sapiens) + E3 ubiquitin-protein ligase Mdm2 (Homo sapiens) (Q00987 whole entry, looked up): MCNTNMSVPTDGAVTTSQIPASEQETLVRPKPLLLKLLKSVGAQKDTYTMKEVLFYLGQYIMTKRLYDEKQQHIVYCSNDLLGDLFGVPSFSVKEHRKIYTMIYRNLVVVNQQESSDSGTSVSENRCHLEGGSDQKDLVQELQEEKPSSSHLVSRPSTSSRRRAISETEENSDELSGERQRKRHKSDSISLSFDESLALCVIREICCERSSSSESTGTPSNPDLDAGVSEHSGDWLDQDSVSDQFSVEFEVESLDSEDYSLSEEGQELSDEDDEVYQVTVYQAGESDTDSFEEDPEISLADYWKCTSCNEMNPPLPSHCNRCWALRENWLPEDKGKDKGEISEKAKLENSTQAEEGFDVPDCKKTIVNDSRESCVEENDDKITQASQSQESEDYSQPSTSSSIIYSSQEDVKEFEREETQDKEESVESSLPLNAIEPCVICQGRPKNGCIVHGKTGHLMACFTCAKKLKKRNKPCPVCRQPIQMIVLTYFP
row,Compound,inhibition
1,COc1ccc(CN2CCN(C(=O)c3cc(C4CC4)nn3-c3ccccc3)CC2)cc1F,12.7% (inactive)
2,COc1ccc(CNC(=O)COC(=O)CCS(=O)(=O)c2ccc(C)cc2)cc1OC,21.8% (inactive)
3,O=C(Nc1ccc(N2CCN(C(=O)c3cccs3)CC2)cc1)c1cccnc1Cl,-22.2% (inactive)
4,COCCCN1C(=O)C(=O)/C(=C(/O)c2ccc(S(=O)(=O)N3CCOCC3)cc2)C1c1ccc(F)cc1 (stereo not drawn),-23.9% (inactive)
5,CN(C)CCCN(C(=O)c1ccc(S(=O)(=O)N2CCCCCC2)cc1)c1nc2cc3c(cc2s1)OCCO3,52.3% (active)
6,CN(C)c1ccc(-n2cccc2/C=N/n2cnnc2)cc1,18.3% (inactive)
7,Cc1[nH]c(C)c(S(=O)(=O)N2CCC(C)CC2)c1C(=O)N1CCCC1,-8.55% (inactive)
8,O=C(CN1C(=O)c2cccc3cccc1c23)Nc1ccccc1,26.2% (inactive)
9,O=C(CCNC(=O)c1ccc(Cl)cc1)NC1CCCc2ccccc21 (stereo not drawn),82.7% (active)
10,O=C1CSc2ccc(S(=O)(=O)NCc3ccccc3)cc2N1,-3.1% (inactive)
11,CN(C(=O)CCN1C(=O)/C(=C/c2ccccc2F)SC1=S)C1CCS(=O)(=O)C1 (stereo not drawn),24.9% (inactive)
12,O=C(c1ccc2c(c1)OCO2)N1CCOCC1,3.71% (inactive)
13,O=C(COC(=O)CN1C(=O)C2CCCCC2C1=O)Nc1ccc(F)c(F)c1F (stereo not drawn),34.5% (inactive)
14,CCN(CC(=O)Nc1c(F)cccc1F)C(=O)c1ccc(-c2ccccc2)cc1,-3.86% (inactive)
15,COc1ccc(C2c3[nH]c4ccccc4c3C[C@H]3C(=O)N(CC(C)C)CC(=O)N23)c(OC)c1 (stereo partly drawn),13.6% (inactive)
16,CCOC(=O)C1=C(C)c2ccccc2OC1(C)C(=O)OCC (stereo not drawn),11.2% (inactive)
17,CCCCC(=O)Nc1ccc(C(=O)Nc2cc(C(F)(F)F)ccc2Cl)cc1,21.2% (inactive)
18,Cc1nc2cc(C(F)(F)F)ccc2n1CCNc1nc(-c2cc(Cl)c(N)c(Cl)c2)cs1,27.1% (inactive)
19,CCN1CCN(c2ccc(S(=O)(=O)N3CCCCC3)cc2NC(=O)Cc2c(Cl)cccc2Cl)CC1,65.1% (active)
20,C=CCNCCCCOc1ccccc1,-9.48% (inactive)
21,Cn1nccc1NS(=O)(=O)c1ccc(F)cc1,-11.5% (inactive)
22,CCOC(=O)CCCNC(=O)COC(=O)c1cc(Br)c(Br)s1,12% (inactive)
23,CCOc1cc(/C=N/NC(=O)c2ccc(CSc3nncn3C)cc2)ccc1OCC(=O)N1CCOCC1,-20% (inactive)
24,CCOC(=O)Nc1ccc2c(c1)N(C(=O)CCCl)c1ccccc1[S@]2=O,84.3% (active)

row,Compound,inhibition
1,CC(OC(=O)CCc1nc(=O)c2ccccc2n1C)C(=O)NCc1ccc2c(c1)OCO2 (stereo not drawn),-11.9% (inactive)
2,Cc1ccc(-c2ccc(/C=C(\C#N)C(N)=S)o2)c([N+](=O)[O-])c1,-46.3% (inactive)
3,COc1ccc(-c2cc(=O)oc3cc(OC(C)C(=O)NCC4CCC(C(=O)O)CC4)ccc23)cc1 (stereo not drawn),-48.8% (inactive)
4,COc1ccc(Cl)cc1NC(=O)NC(C)C(C)(C)C (stereo not drawn),-21.5% (inactive)
5,CCCCCCc1ccc(O)cc1O,26.2% (inactive)
6,CCc1ccc2nc(N(CCCN(C)C)C(=O)c3ccc4c(c3)OCCO4)sc2c1,39.7% (inactive)
7,O=C(NC(=S)Nc1ccc(Cl)cc1Cl)C1CC1,-39.2% (inactive)
8,CC(C)(C)c1ccc(/C=C/C(=O)Nc2ncccn2)cc1,-199% (inactive)
9,O=C(Nc1cc2ccccc2oc1=O)C1CCCCC1,-82.7% (inactive)
10,O=C(CN1CCOCC1)Nc1cccc([N+](=O)[O-])c1,14.4% (inactive)
11,CCc1ccc(C(=O)N2CCN(S(=O)(=O)c3sc(C(=O)O)c(C)c3C(=O)O)CC2)cc1,-9.23% (inactive)
12,COc1ccc2c(c1OC)C(=O)OC2Nc1nc(-c2ccccc2)cs1 (stereo not drawn),98.5% (active)
13,COc1ccccc1NC(=O)CCCc1c[nH]c2ccccc12,-3.5% (inactive)
14,Cc1ccc(CNC(=O)c2ccc(CS(=O)Cc3cccc(Cl)c3)o2)cc1 (stereo not drawn),-2.29% (inactive)
15,CCC1(CC)NC(=O)N(CC(=O)OCC(=O)c2cc(C)c(C)cc2C)C1=O,22.7% (inactive)
16,CC(C)(c1ccccc1)c1ccc(OCCN)cc1,29.2% (inactive)
17,C=CCn1c(CNS(=O)(=O)c2ccc(Br)cc2)nnc1SC,20.2% (inactive)
18,CC1(C)CC(=O)C=C(c2cccc3c2Oc2ccccc2S3)C1,2.33% (inactive)
19,Cc1ccc(CN2CC(C(=O)N3CCN(S(=O)(=O)c4ccccc4)CC3)CC2=O)cc1 (stereo not drawn),-7.06% (inactive)
20,Cc1cc(NC(=O)/C=C/C(=O)N(c2ccccc2C)C(C(=O)NC2CCCC2)c2ccc(F)cc2)no1 (stereo not drawn),63.1% (active)
21,COc1cc(N=Cc2c(O)[nH]c3ccccc23)cc(OC)c1OC,80.2% (active)
22,COc1ccc(C#Cc2c(-c3ccc(OC)cc3)oc3ccc(-c4ccc5c(c4)OCO5)cc23)cc1,-2.23% (inactive)
23,COC(=O)c1ccc(COc2ccc(/C=N/NC(=O)C(=O)Nc3ccc(OC)cc3)cc2OC)o1,36.6% (inactive)
24,COC1=C(N2CCOCC2)C(=O)c2ccccc2C1=O,17.1% (inactive)

row,Compound,inhibition
1,O=C(Cn1nnc(-c2ccccc2)n1)N/N=C/c1ccc(-c2ccc(Cl)cc2)o1,69.4% (active)
2,O=C(COC(=O)C1(c2ccc(F)cc2)CCCC1)N1CCNC1=O,1.73% (inactive)
3,CCc1ccc(NC2Nc3cc(C)nn3S2)cc1 (stereo not drawn),-161% (inactive)
4,CN(C)Cc1c(C(=O)N/N=C/c2ccccc2OCc2ccc(F)cc2)nnn1-c1nonc1N,14.6% (inactive)
5,Cc1ccc(C(=O)/C=C/Nc2ccc(S(=O)(=O)Nc3onc(C)c3C)cc2)cc1,0.513% (inactive)
6,CCC1CO/C(=C(\C(=C(Cl)Cl)N2CCOCC2)[N+](=O)[O-])N1 (stereo not drawn),4.94% (inactive)
7,COc1ccc(C(=O)Cc2cnn(-c3ccccc3)c2)c(O)c1,-156% (inactive)
8,COc1ccc(CCNC(=O)CN(c2ccccc2)S(C)(=O)=O)cc1OC,-2.08% (inactive)
9,O=C(COC(=O)c1ccccc1)c1ccc2c(c1)OCCO2,35.8% (inactive)
10,COc1ccc(C2CC(c3cccs3)=NN2c2nc(C)c(C(C)=O)s2)cc1OC (stereo not drawn),67.5% (active)
11,Cc1ccc(-n2cnc3ncnc(-c4ccccc4)c32)cc1,6.32% (inactive)
12,COc1ccc(CC(=O)N[C@@H]2c3cc(OC)c(OC)cc3C[C@H]2OCc2ccccc2)cc1,38.6% (inactive)
13,COc1cc(C(=O)OCC(=O)NC23CC4CC(CC(C4)C2)C3)cc(OC)c1OC,11.3% (inactive)
14,C=C(C)C(=O)Nc1cccc(C2=NOC3(C2)C[C@H](C(N)=O)N(C(=O)C(c2ccccc2)c2ccccc2)C3)c1 (stereo partly drawn),16.4% (inactive)
15,CCOc1cc2[nH]c(=S)n(Cc3ccc(C(=O)N4CCN(C)CC4)cc3)c(=O)c2cc1OCC,91.7% (active)
16,COC(=O)C1CCN(C(=O)NC2CC(=O)N(c3ccc4c(c3)OCCO4)C2)CC1 (stereo not drawn),-29.9% (inactive)
17,Cc1nc2ccccc2nc(C)c1=NOCc1ccc(Cl)cc1Cl,22.9% (inactive)
18,FC(F)(F)c1nnc2c3ccccc3c(Cl)nn12,64.4% (active)
19,COc1cc(OC)c2c(-c3cccc(-c4cccc(N)c4)c3)cc(=O)oc2c1,75% (active)
20,CCOC(=O)[C@H]1[C@H]2COc3cc(OC)ccc3[C@@H]2N2C(=O)CN(Cc3ccc(Cl)cc3)C(=O)[C@@]12C,-12% (inactive)
21,O=C(Nc1cccc2c1CCCC2)c1ccc(F)cc1,11.9% (inactive)
22,O=S(=O)(Nc1cccc(Oc2ccc(Cl)cc2)n1)c1ccc(F)cc1,14.1% (inactive)
23,CC(C)(C)n1ncc2c(=O)n(Cc3c(Cl)cccc3Br)cnc21,10.5% (inactive)
24,Cc1cc(C)c2nc(N3CCC(C(=O)NCCN4CCOCC4)CC3)sc2c1,16.2% (inactive)

row,Compound,inhibition
1,COCc1cc(C)n(CC(=O)NCC2CCCO2)c(=O)c1C#N (stereo not drawn),-12.8% (inactive)
2,COc1cccc(N(C(=O)C2COc3ccccc3O2)C(C(=O)NC2CCCCC2)c2ccc(O)cc2)c1 (stereo not drawn),5.54% (inactive)
3,CC1(C(=O)N/N=C/c2cc3c(cc2Br)OCO3)CC1(Br)Br (stereo not drawn),31.2% (inactive)
4,O=C1NC(Nc2nc3ccccc3s2)(C(F)(F)F)C(=O)N1C1CCCCC1 (stereo not drawn),66.2% (active)
5,C=CS(=O)c1sc(Cl)c(N2CCOCC2)c1[N+](=O)[O-] (stereo not drawn),25.9% (inactive)
6,COc1ccc(C2CC(c3cccs3)=NN2C(=O)CCC(=O)O)cc1OC (stereo not drawn),17.5% (inactive)
7,CCN(c1ccccc1)S(=O)(=O)c1ccc(C(=O)Nc2nccs2)cc1,-12.4% (inactive)
8,COc1ccc2[nH]c3c(c2c1)CCN1C(=O)C(CC(=O)NCCc2ccccn2)C[C@H](C(=O)N2CCOCC2)[C@@]31C (stereo partly drawn),1.71% (inactive)
9,Cc1cc2cc3c(cc2nc1SCC(=O)Nc1c(C)cccc1C)CCC3,56.1% (active)
10,CCOc1cc(N2CCOCC2)c(OCC)cc1NC(=O)COc1cccc(Cl)c1,-4.41% (inactive)
11,CCc1ccccc1NC(=O)CN(c1ccc(OC)cc1OC)S(=O)(=O)c1ccccc1[N+](=O)[O-],18.2% (inactive)
12,O=C(CC(O)(C(F)(F)F)C(F)(F)F)Nc1ccc(Cl)c(Cl)c1,83.5% (active)
13,CC1=C(C)CC(C(=O)NNC(=O)c2csc3c2CCC(C(C)(C)C)C3)C(C(=O)O)C1 (stereo not drawn),7.93% (inactive)
14,COc1ccc(CNC(=O)C(c2ccc(O)cc2)N(Cc2ccco2)C(=O)c2snc(C(N)=O)c2N)cc1 (stereo not drawn),54.5% (active)
15,N/C(=N\OC(=O)c1ccc2c(c1)OCO2)c1ccc(Br)cc1,84.4% (active)
16,O=C(O)CCCN1C(=O)c2ccccc2Sc2ncccc21,-8.61% (inactive)
17,CCOc1ccccc1N1CCN(C(=O)COc2ccc3c(C)cc(=O)oc3c2)CC1,18.6% (inactive)
18,Cc1cccc(CS(=O)(=O)c2ncc(Cl)c(C(=O)Nc3ccc(F)cc3)n2)c1,82.1% (active)
19,CCCCNC(=O)C(C)N(CCN(C)C)C(=O)CCCN1C(=O)NC(c2ccc(Cl)cc2)C(C(=O)OCc2ccccc2)=C1C (stereo not drawn),84.8% (active)
20,CCCCn1c(N)c(N(CC(C)C)C(=O)c2ccc(Br)o2)c(=O)[nH]c1=O,25.9% (inactive)
21,Cc1noc(C)c1C(=O)NCC1COc2ccccc2O1 (stereo not drawn),26.4% (inactive)
